Many of the other results were omitted from the sample, so hits are more common in it than they were.
GRP78 ERSR act: qHTS for Inducers of the Endoplasmic Reticulum Stress Response (ERSR) in Human Glioma: qHTS | 0.02% of 420,000 active | U87-MG GRP78 promoter luciferase reporter, 16 h | Potency, µM, inactives show at the top dose activation, actives largely listed as activators; note: series mostly up to about 76 µM; % of control where 0% means no effect; nearly all actives have a fitted effect of over 35% in size
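ERSR induction read as luciferase luminescence (Bright-Glo, 10 min at room temperature) in stably transfected human U87-MG glioma cells exposed to compounds for 16 h, using GRP78 as sensor.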
ALOX12 inh: Primary qHTS assay for inhibitors of human arachidonate 12S-lipoxygenase (ALOX12): Round 2; 1.1% of 580,000 active; Potency, µM (highest dose often 108 µM), for the others: at the highest dose activity change, negative = inhibition, most hits filed as inhibitors; AID 1671190, 2021; Polyunsaturated fatty acid lipoxygenase ALOX12 (Homo sapiens), P18054; purified 12hLO, xylenol orange hydroperoxide absorbance; note: % is set by controls: 0 for no effect and ±100 for the full control effect
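Hydroperoxide product was detected by ferrous iron/xylenol orange as the 573 to 405 nm absorbance ratio. Arachidonic acid at 40 uM (final) was turned over for 30 min at room temperature by 150 nM human 12hLO, pH 7.0 Hepes buffer, after 15 min compound preincubation.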
Sfp PPTase inh: qHTS Assay for Inhibitors of Bacillus subtilis Sfp phosphopantetheinyl transferase (PPTase); Potency, µM, for the others: largest response in the series, negative = inhibition, most hits filed as inhibitors; Biochemical Sfp PPTase activity, qHTS; 3.5% of 310,000 active; 4'-phosphopantetheinyl transferase ffp (Bacillus subtilis), Q9F4F7; AID 1490, 2009;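 note: the enzyme is Sfp with the accession as filed and its product quenches rhodamine fluorescence; 0% = enzyme reaction without inhibitor and -100% = no enzyme wells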
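With Hepes-Na pH 7.6 buffer containing 10 mM MgCl2, Sfp (15 nM) modified BHQ-2-YbbR (12.5 uM) using rhodamine-CoA (5 uM). Two reads 30 minutes apart at 525/598 nm yielded each well's rate.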
VDR inh: Inhibitors of the vitamin D receptor (VDR): qHTS; Vitamin D3 receptor (Homo sapiens), P11473; VDR-SRC2-3 peptide fluorescence polarization, 2 h; 0.93% of 400,000 active; Potency, µM, without a hit: max response, negative = inhibition, usual class: inhibitors; AID 504847, 2011; note: % is set by controls: 0 for no effect and ±100 for the full control effect
Target sequence (P11473 whole entry, looked up): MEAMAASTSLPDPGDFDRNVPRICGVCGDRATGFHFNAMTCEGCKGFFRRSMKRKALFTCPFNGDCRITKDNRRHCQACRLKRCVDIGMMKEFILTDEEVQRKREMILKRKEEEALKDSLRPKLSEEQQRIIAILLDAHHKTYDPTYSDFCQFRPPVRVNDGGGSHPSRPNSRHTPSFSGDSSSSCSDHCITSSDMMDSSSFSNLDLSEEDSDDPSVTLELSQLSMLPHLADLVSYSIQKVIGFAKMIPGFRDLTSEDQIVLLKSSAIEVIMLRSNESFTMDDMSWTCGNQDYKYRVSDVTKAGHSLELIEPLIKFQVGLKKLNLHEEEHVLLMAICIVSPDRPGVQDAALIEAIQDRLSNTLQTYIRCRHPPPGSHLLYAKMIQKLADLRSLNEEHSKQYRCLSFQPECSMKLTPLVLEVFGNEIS
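VDR–SRC2-3 interaction, FP format. Cmpds 23 nl via pintool, brief spin, 2 h ambient incubation.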
G9a block: qHTS Assay for Inhibitors of Histone Lysine Methyltransferase G9a; Histone-lysine N-methyltransferase EHMT2 (Homo sapiens), Q96KQ7; G9a H3K9 monomethylation, AlphaScreen, 2 h; Potency, µM (doses to about 102 µM), for the others: at the top dose activity, negative = inhibition, most hits filed as inhibitors; 8.8% of 350,000 active; AID 504332, 2011; note: % is set by controls: 0 for no effect and ±100 for the full control effect; nearly all actives have a fitted effect of over 75% in size
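Using a bead-based AlphaScreen, monomethylated H3K9 product from 2 h room-temperature reactions (G9a 20 nM, peptide 500 nM, SAM 20 uM) was detected with 0.5 ug/mL rabbit anti-H3K9me1 antibody.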
* hit, by the source's call; ! = not active in a repeat; [ ] = dose if it differs, or a comment. Calls come from the whole dose curve; as a rule, active = well fitted curve in the direction sought with a large enough effect; inconclusive = small, poorly fitted or top-dose-only effect, or another doubt; inactive = no such curve, though single readings can be large; an effect the other way counts as inactive or inconclusive. Potency is the fitted concentration of half-maximal effect.

Screening Cc1ccc(CN2C(=O)N/C(=C\c3ccc(N4CCOCC4)cc3)C2=O)cc1 returned GRP78 ERSR act -2%, ALOX12 inh 6%, Sfp PPTase inh 9%, VDR inh 13% and G9a block -2%[59 µM].
`COc1ccc(C(C)=O)cc1COC(=O)CNC(=O)c1ccc(Cl)cc1` gave GRP78 ERSR act -1%, ALOX12 inh -2%, Sfp PPTase inh 12%, VDR inh -19% and G9a block 50µM*.
For COc1ccc(S(=O)(=O)CCC(=O)N2CCN(c3ccc([N+](=O)[O-])cc3)CC2)cc1 the results were GRP78 ERSR act -1%, ALOX12 inh inconclusive, Sfp PPTase inh 11%, VDR inh 4% and G9a block 17%.
COCCSc1ccccc1C(=O)Nc1cc(C)cc(C)c1 was read as GRP78 ERSR act -1%, ALOX12 inh inconclusive, Sfp PPTase inh inconclusive, VDR inh -8% and G9a block 4.5µM*.
Cc1ccc(-n2c(C3CCN(C(=O)c4ccc5cc[nH]c5c4)CC3)n[nH]c2=O)cc1 was read as ALOX12 inh 3%.
Screening CN(C)c1ccc(N=Cc2ccco2)cc1 returned GRP78 ERSR act 4%, Sfp PPTase inh 45µM*, VDR inh 2µM* and G9a block 10µM*.
Screening Cc1ccc(NC(=O)CSc2ccc(-c3ccco3)nn2)cc1 returned GRP78 ERSR act 5%, ALOX12 inh -1%, Sfp PPTase inh 20µM*, VDR inh 3% and G9a block 40µM*.
For Cc1ccc(NC(=O)C2=C(c3ccccc3)NC(=S)NC2c2ccc(Cl)cc2)cc1 (stereo not drawn) the results were ALOX12 inh 35µM*.
`Cc1cc2ccccn2c1C(=O)c1ccncc1` gave GRP78 ERSR act -1%, ALOX12 inh 0%, Sfp PPTase inh 5%, VDR inh 2% and G9a block -45%.
Screening Cc1ccc(S(=O)(=O)c2nc(-c3ccc(F)cc3)oc2N2CCOCC2)cc1 returned GRP78 ERSR act -4%, ALOX12 inh inconclusive, Sfp PPTase inh -10%, VDR inh 4% and G9a block 35µM*.
CN1C[C@@H](NC(=O)c2ccccn2)C[C@H]1c1nc(-c2ccc(OC(F)(F)F)cc2)no1 was read as ALOX12 inh 74%[176 µM].
Cc1ccccc1N=Nc1c(C)[nH]n(-c2ccccc2)c1=O was read as GRP78 ERSR act -5%, Sfp PPTase inh 20%, VDR inh 0% and G9a block 2.2µM*.
CCOC(=O)C1=C(C)Oc2ncn3nc(-c4ccccc4O)nc3c2C1c1ccc(OC)c(OC)c1 (stereo not drawn) was read as ALOX12 inh 4%.
CN(C(=O)c1ccnc(-c2nnc3ccc(N4CCOCC4)nn23)c1)c1ccccc1 was read as ALOX12 inh 32µM*.
`N#Cc1ccc(CS(=O)(=O)Cc2ccccc2C(F)(F)F)cc1` gave ALOX12 inh -7%.
Screening Cc1oc(-c2ccc(C(=O)NCc3cccnc3)cc2)nc1CS(=O)(=O)c1ccccc1 returned ALOX12 inh -17%.
Screening O=C(CSc1ncc(-c2ccc(F)cc2)o1)Nc1cccc(F)c1 returned ALOX12 inh -4%.
For O=C(CNc1ccc2ccccc2c1)N/N=C/C=C/c1cccc([N+](=O)[O-])c1 the results were GRP78 ERSR act -1%, ALOX12 inh -30%, Sfp PPTase inh -12%, VDR inh -13% and G9a block 3.2µM*.
For COCCNC(=S)Nc1ccc(N2CCOCC2)c(S(=O)(=O)Nc2ccc(Cl)cc2)c1 the results were GRP78 ERSR act -2% and ALOX12 inh 5µM*.
For COc1ccccc1C1Nc2cccc3cccc(c23)N1 the results were GRP78 ERSR act 1%, ALOX12 inh inconclusive, Sfp PPTase inh 56µM*, VDR inh -10% and G9a block inconclusive.
Screening CCOc1cc2c(C#N)c(N3CCCC3)nc(N)c2c(N)n1 returned GRP78 ERSR act 2%, ALOX12 inh 14% and VDR inh 3%.
Screening Nc1ccccc1C(=O)CC(N)C(=O)O (stereo not drawn) returned GRP78 ERSR act -3% and Sfp PPTase inh 100µM*!.
For Cc1[nH]c2ccccc2c1/C=N/Nc1ccc(F)cc1F the results were Sfp PPTase inh 5% and G9a block 32µM*.
`CCSc1nc2n(n1)C(c1ccccc1Cl)C1=C(CCCC1=O)N2` (stereo not drawn) gave ALOX12 inh 16%.
`CCN(CC)CCCN1C(=O)C(=O)/C(=C(/O)c2ccc(C)cc2)C1c1ccccn1` (stereo not drawn) gave GRP78 ERSR act 0%, ALOX12 inh 0%, Sfp PPTase inh inconclusive, VDR inh -14% and G9a block 14µM*.
COc1ccccc1C(=O)N1CCN(c2oc(-c3ccc(F)cc3)nc2C#N)CC1 was read as ALOX12 inh 3%.
For O=C(CNc1cccc2ccccc12)N/N=C/c1ccc([N+](=O)[O-])cc1 the results were GRP78 ERSR act -4%, ALOX12 inh -15%, Sfp PPTase inh 6%, VDR inh 3% and G9a block 8.9µM*.
Screening CCCCCc1cc(=O)oc2c(C(CCN3CCCC3)c3ccc(N(C)C)cc3)c(OC)cc(OC)c12 (stereo not drawn) returned GRP78 ERSR act -12%, ALOX12 inh -29%, Sfp PPTase inh 79µM*, VDR inh -18% and G9a block inconclusive.
`N#C/C(=C/c1cc(Br)ccc1OCc1ccccc1C#N)c1cccc(F)c1` gave ALOX12 inh 4%.
COc1ccc(NC(=O)c2cccc(N3C(=O)C4C5CCC(C5)C4C3=O)c2)cc1 (stereo not drawn) was read as GRP78 ERSR act 0%, ALOX12 inh 6.3µM*, Sfp PPTase inh 19%, VDR inh 15% and G9a block 19%.
Cc1cc(C(=O)C(C)Sc2cccc[n+]2[O-])c(C)n1-c1ccc(Cl)cc1 (stereo not drawn) was read as GRP78 ERSR act -11%, ALOX12 inh -7%, Sfp PPTase inh -4%, VDR inh -16% and G9a block 40µM*.
COc1ccc(NC(C)C(=O)N/N=C/c2c(O)ccc3ccccc23)cc1 (stereo not drawn) was read as GRP78 ERSR act -1%, ALOX12 inh 0%, Sfp PPTase inh 17%, VDR inh -9% and G9a block 45µM*.

High-throughput results (PubChem BioAssay)
